Screens from PubChem BioAssay.
Rows were chosen to be rich in hits. Some 8% of all compounds tested hit in one or more screens of this group.
SW480 rerep = DNA re-replication induction in SW480 cells; SW480 DNA re-replication, Hoechst DNA content imaging, 48 h; Potency, µM (highest dose often 46.1 µM), most hits filed as activators; 340,000 tested, 1.8% active; also: nearly all actives have a fitted effect of over 55% in size
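Compounds, transferred as 23 nL by pin tool, were incubated with cells for 48 hr; DNA content per nucleus was then quantified by Hoechst staining and fluorescence plate imaging.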
HT1080 IDH1KD tx = kills HT-1080 cells with IDH1 knockdown; HT-1080 IDH1 knockdown viability, ATP luminescence, 48 h; Potency, µM (highest dose often 46.1 µM), actives largely listed as cytotoxic; 360,000 tested, 2% active; AID 686971
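Using the IDH1-knockdown HT-1080 line run in the same batch and compound series as the NT line, viability after 48 h at 37 °C was determined by CellTiter-Glo luminescence and expressed as % activity.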
KB-3-1 cytotox = KB-3-1 parental cell cytotoxicity | 400,000 tested, 1.4% active | KB-3-1 viability, CellTiter-Glo ATP luminescence, 72 h | Potency, µM (highest dose often 46.1 µM), actives largely listed as cytotoxic; also: nearly all actives have a fitted effect of over 60% in size
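Parental KB-3-1 viability, qHTS format: 72 h compound exposure, 37 °C; CellTiter-Glo; media-only wells and DMSO plates as controls; concentration-effect fits on corrected data.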
HT1080-NT tox = kills 2HG-producing HT-1080-NT fibrosarcoma cells; HT-1080-NT fibrosarcoma viability, CellTiter-Glo ATP luminescence, 48 h; Potency, µM (titrated, usually from 46.1 µM), actives largely listed as cytotoxic; 360,000 tested, 1.6% active;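 also: NT is the 2HG producing partner of a matched IDH1 knockdown line; nearly all actives have a fitted effect of over 55% in size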
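Fibrosarcoma NT cells, 750 per well in 5% FBS RPMI, were exposed to compound for 48 hours. Viability: CellTiter-Glo luminescence.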
KB-V1 cytotox = kills drug-selected multidrug resistant KB-V1 cells; KB-V1 MDR cells viability, CellTiter-Glo, 72 h; Potency, µM (highest dose often 46.1 µM), hits mostly cytotoxic; 400,000 tested, 3.4% active; also: nearly all actives have a fitted effect of over 60% in size
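Cells of the MDR subline KB-V1 are plated, dosed with compound at multiple concentrations, and incubated 72 h at 37 degrees C; CellTiter-Glo is then added and luminescence read after 10 min.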
MCF10A rereplic = inducers of DNA re-replication in MCF 10A breast cells; MCF 10A DNA re-replication, Hoechst nuclear intensity, 48 h; Potency, µM (highest dose often 46.1 µM), usual class: activators; 350,000 tested, 2.9% active; also: nearly all actives have a fitted effect of over 50% in size
A number is an active result; 0 = inactive; ? = inconclusive; - = not tested or not shown; ! = repeats disagree; [ ] = dose if it differs, or a comment. Calls follow the shape of the dose curve; as a rule, active = well fitted curve in the direction sought with a large enough effect; inconclusive = small, poorly fitted or top-dose-only effect, or another doubt; inactive = no such curve, though single readings can be large; an effect the other way counts as inactive or inconclusive.

SMILES	SW480 rerep	HT1080 IDH1KD tx	KB-3-1 cytotox	HT1080-NT tox	KB-V1 cytotox	MCF10A rereplic
CCOCCOC(=O)c1ccc(NC(=O)/C=C/c2ccc(OC)c(OC)c2)cc1	-	-	0	-	0	-
CCS(=O)(=O)c1ncc(N(Cc2ccccc2)Cc2ccco2)c(C(=O)Nc2ccc(C)c(C)c2)n1	-	-	0	-	0	-
CC(C)c1ccc(C2c3c(-c4ccccc4O)n[nH]c3C(=O)N2Cc2ccncc2)cc1 (stereo not drawn)	-	-	0	-	?	-
O=C(COC(=O)c1ccccc1NS(=O)(=O)c1cccs1)NCC12CC3CC(CC(C3)C1)C2	0	0	0	0	14.6µM	?
COCCCn1c(=N)c(C(=O)NC2CCCC2)cc2c(=O)n3ccccc3nc21	-	-	0	-	0	-
CC1=CC(C)(C)Nc2ccc(Cc3ccc4c(c3)C(C)=CC(C)(C)N4)cc21	0	0	0	0	0	29µM
O=[N+]([O-])c1ccc(O)c(C2=NNC(c3ccccc3F)C2)c1 (stereo not drawn)	0	?	?	20.6µM	?	3.66µM
CCOc1nc(NC(=O)NS(=O)(=O)Oc2ccc(Cl)cc2)nc(-c2ccccc2)n1	-	-	0	-	0	-
Cc1cc([N+](=O)[O-])nn1CCCC(=O)Nc1cc(Oc2ccc(F)cc2)cc([N+](=O)[O-])c1	0	0	0	0	5.8µM	0
O=C(Oc1cccc(OC(=O)c2ccco2)c1)c1ccco1	0	0	0	0	0	0
Cn1c(=N)n(CC(=O)c2ccc(Br)cc2)c2ccccc21	0	23.1µM	?	?	0	?
O=[N+]([O-])c1cc(C(F)(F)F)ccc1NCCNC(=S)Nc1ccc(Cl)cc1	?	?	0	18µM	?	0
Cn1c2ccccc2c(=O)c2cc(C#Cc3ccccn3)ccc21	0	0	0	0	0	0
C=CCN(c1ccccc1OC)S(=O)(=O)c1cccc(C(=O)OCC(=O)c2c(N)n(C)c(=O)n(C)c2=O)c1	0	0	?	0	8.2µM	0
O=C(CCCCCn1c(=S)[nH]c2cc3c(cc2c1=O)OCO3)N1CCN(C2CCCCC2)CC1	?	0	0	0	20.6µM	?
COc1cc2nc3n(c(=O)c2cc1OC)-c1cc2ccccc2cc1C(=O)NC3CC(C)C (stereo not drawn)	-	?	18µM	0	?	-
Cc1cc(C)n2c(Nc3ccccc3)c(-c3ccccc3)nc2n1	-	-	0	-	0	-
CCC1CCCCN1C(=O)CSc1nc2c([nH]c3ccccc32)c(=O)n1C (stereo not drawn)	0	0	0	0	23µM	0
COc1ccc(-c2cc(C(F)(F)F)nc(SCCC(=O)Nc3cccc(O)c3)n2)cc1	-	-	0	-	?	-
CC(C)(C)OC(=O)NCc1ccc(CNC(=O)c2[nH]cnc2C(=O)NC2CCN(C(=O)OC(C)(C)C)CC2)cc1	0	0	?	0	0	18µM
Cc1ccc(C(CC(=O)Nc2ccc(C)cc2C)N2Cc3ccccc3C2=O)cc1 (stereo not drawn)	-	-	?	-	0	-
O=C(COc1cccc2ccccc12)N1c2ccccc2CCc2ccccc21	?	?	?	0	16µM	0
Cn1c(/C=C/c2cccc(Br)c2)nc2ccccc2c1=O	18.4µM	?	?	?	?	23.1µM
Cc1ccc2c(=O)n3c(nc2c1)C(Cc1ccc(O)cc1)NC(=O)c1cccnc1-3 (stereo not drawn)	-	0	0	0	?	-
C[C@@]12CCC3[C@@](CC[C@@H]4[C@](C)(C(=O)O)CCC[C@@]34C)(C[C@H]1O)C2 (stereo partly drawn)	0	0	0	0	0	0
SMILES	SW480 rerep	HT1080 IDH1KD tx	KB-3-1 cytotox	HT1080-NT tox	KB-V1 cytotox	MCF10A rereplic
Cc1cnc(CN2CCc3c([nH]c4ccccc34)C2CC(C)C)[nH]1 (stereo not drawn)	6.5µM	0	0	0	0	?
O=C(Nc1ccn(Cc2ccc(Cl)cc2)n1)c1ccc2c(c1)OCO2	0	0	0	0	0	0
O=C(COC(=O)c1ccc2ccccc2n1)Nc1ccccc1F	0	0	0	0	0	0
COc1cccc(/C=N/NC(=O)C(=O)N/N=C/c2cccc(OC)c2OC)c1OC	16µM	23µM	0	?	0	0
CN(C)CC(C(=O)c1ccccc1)c1ccccc1 (stereo not drawn)	0	13µM	?	0	?	2.6µM
CCCc1c(-c2cccc(Cl)c2)ncn1Cc1ccccc1OC	-	?	?	?	16µM	-
Cc1cccc(N2CCN(C(=S)Nc3ccc4nc(N5CCN(C)CC5)cc(C)c4c3)CC2C)c1 (stereo not drawn)	18.4µM	0	?	0	0	18.4µM
O=C(Cn1cc(/C=C\[N+](=O)[O-])c2ccccc21)Nc1ccccc1	?	3.7µM	?	?	?	8.2µM
CC1CCc2c(sc3nc(C4CC4)nc(N4CCN(C(=O)c5ccco5)CC4)c23)C1 (stereo not drawn)	?	23µM	?	?	?	16µM
Cc1ccc(S(=O)(=O)NCCc2nnc3ccc(SCC(=O)Nc4ccc(F)cc4F)nn23)cc1	-	-	0	-	0	-
Cc1cccc(OCc2cc(-c3ccccc3)no2)c1C	0	0	0	0	?	0
CS(=O)(=O)OCC(O)C(O)COS(C)(=O)=O (stereo not drawn)	0	-	-	-	-	0
CC(Oc1ccccc1Cl)C(=O)N1CCCN(C)CC1 (stereo not drawn)	0	0	0	0	0	?
CC(=O)c1ccc(N2CCN(S(=O)(=O)c3ccc4c(c3)CC(C)N4C(C)=O)CC2)cc1 (stereo not drawn)	0	?	?	?	8.2µM	0
CCOC(=O)c1c(-c2ccccc2)nc2cc(C)ccn12	0	?	0	0	15µM	?
Cc1ccc(S(=O)(=O)NCCC(c2ccccc2)c2ccco2)cc1 (stereo not drawn)	0	0	0	0	23µM	0
CCCc1ncc(CN2CCCC(C(=O)Nc3ccc(-c4cccc(OC)c4)cc3)C2)cn1 (stereo not drawn)	?	?	0	0	0	0
O=C(Nc1cccc2ccccc12)/C(=C/c1ccc([N+](=O)[O-])cc1)NC(=O)c1ccccc1	0	0	0	0	4.6µM	0
CCOC(=O)CN(C(=O)CN1CCC(n2nnc3cc(C)ccc32)CC1)c1ccccc1	0	0	0	0	0	0
CC(=O)NCCC(=O)Nc1nc(-c2cccs2)c(-c2cccs2)s1	0	0	0	0	0	0
Cc1ccn2c(NC3CCCCC3)c(-c3ccc(SC4CCCCC4)cc3)nc2c1	-	0	?	0	18µM	-
O=[N+]([O-])c1ccccc1S(=O)(=O)NCCC1=CCCCC1	0	0	0	0	14.6µM	0
Nc1c(C(=O)Nc2ccccc2)sc2nc3c(c(-c4ccco4)c12)CCC3	0	?	?	0	0	?
Cc1[nH]c2ccccc2c1/C=N/Nc1ccc([N+](=O)[O-])cc1	0	?	0	9.2µM	0	0
CN1/C(=C/c2cccc[n+]2C)Sc2ccccc21	?	?	1.5µM	?	0	9.2µM
